Results reported in PubChem BioAssay AID1345082 (National Center for Advancing Translational Sciences (NCATS), 2018).
Out of some 94,000 compounds screened, about 4,000 (4.3%) were called active. About 29% were inconclusive and are not listed. This excerpt belongs to a sample that is enriched for actives. A number with no mark means an inactive call. Calls come from the whole dose curve; as a rule, active = well fitted inhibition curve with a large enough effect; inconclusive = small, poorly fitted or top-dose-only effect; inactive = no such curve, though single readings can be large or run the other way.
% is set by controls: 0 for no effect and ±100 for the full control effect; potency is the fitted concentration of half-maximal effect.

Assay: Cytotoxic Profiling in NIH 3T3 Cell Line of Diverse Libraries Using Quantitative High-Throughput Screening; note: nearly all actives have a fitted effect of over 55% in size
Details: NIH 3T3 viability, CellTiter-Glo ATP luminescence, 48-72 h; series mostly up to 96.7 µM; activity change, negative = cytotoxicity: at the top concentration
Description: Cell-based phenotypic screening is a commonly used approach to discover biological pathways, novel drug targets, chemical probes and high-quality hit-to-lead molecules. Many hits identified from high-throughput screening campaign are ruled out through a series of follow-up potency, selectivity/specificity, and cytotoxicity assays. Prioritization of molecules with little or no cytotoxicity for a more in-depth downstream evaluation influence the future direction of projects, so cytotoxicity profiling of the screening libraries at early stage is essential for increasing the likelihood of candidate success. In this study, we analyzed results from a cell-based cytotoxicity screening campaign, comprising nearly 10,000 compounds in NCATS annotated libraries, and over 100,000 compounds in a diversity library, evaluated in four normal cell lines (HEK 293, NIH 3T3, CRL-7250 and HaCat) and a cancer cell line (KB 3-1, a HeLa subline) with overall screening outcomes, hit rates, pan-activity and selectivity. For the annotated library, we also examined the primary targets and mechanistic pathways regularly associated with cell death. To our knowledge, this is the first study to use high-throughput screening to profile large libraries for cytotoxicity assessment in both normal and cancer cell lines. In summary, the results generated here constitutes a valuable resource for the scientific community and provides insight on identifying cytotoxic compounds with particular mechanisms of action, and prioritizing compounds with suitable cytotoxicity profile for further evaluation.
NIH 3T3 cells were seeded into white 1536-well plates using a Multidrop Combi peristaltic dispenser (ThermoFisher, Waltham, MA) at a density of 400 cells/well in 5 uL of medium respectively. A pintool (Kalypsys) was used to transfer 23 nL of compound solution to the 1536-well assay plates. After 48 or 72 hr incubation at 37 degree Celsius, 5% CO2 and 95% humidity, 2.5 uL of CellTiter-Glo (Promega) was dispensed into each well using a dispenser (Aspect Automation, St. Paul, MN) with solenoid valves (Lee Valves, Westbrook CT). Plates were left at room temperature for 10 min before imaging the ATP-coupled luminescence using a ViewLux microplate imager (PerkinElmer, Waltham, MA).
In the case of COCCOCC(=O)N1CCC2(CC1)CC(N(C(=O)c1ccccc1)C1CC1)CCO2 (stereo unspecified), the “activity change, negative = cytotoxicity” value is reported as -17%.
In the case of COC[C@@H]1CN(Cc2ccccn2)C[C@H]1C(=O)N(C)C, the “activity change, negative = cytotoxicity” value is reported as -6.36%.
For COc1cccc(-c2ccc(CN3CCCC(NC(=O)NC4CCCC4)C3)cc2)c1 (stereo unspecified), the “activity change, negative = cytotoxicity” value was -37.7%.
With O=C(NCC1CC1)c1ccc2nnc(CC3CC3)n2c1 the “outcome” value was “inactive”.
With Cc1ccccc1OCC(=O)N1CCC2(CC1)NC(=O)N(Cc1ccccc1)C2=O the “activity change, negative = cytotoxicity” value was -1.63%.
In the case of COc1ccccc1CN1C(=O)COC[C@@H]1[C@H](O)c1ccc(NC(=O)c2ccc(C#N)cc2)cc1, the Potency is reported as 44.7 µM (active).
In the case of COc1ccc(-c2cc(N3CCCN(C(=O)c4ccc(C)cc4)CC3)n[nH]2)cc1, the “activity change, negative = cytotoxicity” value is reported as -21.8%.
With O=C(Nc1ccc(Oc2ccccc2)cc1)O[C@@H]1CO[C@H]2[C@@H]1OC[C@@H]2NCC1CC1 the “activity change, negative = cytotoxicity” value was -28.6% [at 174 µM].
For O=C(Cn1nc(-c2ccco2)ccc1=O)NC1CCCc2c1[nH]c1c(Cl)cccc21 (stereo unspecified), the “activity change, negative = cytotoxicity” value was -2.22%.
For COc1ccc(-c2cc(N3CCN(C(=O)c4ccncc4)CC3)n[nH]2)cc1, the “activity change, negative = cytotoxicity” value was -17.1%.
With O=C1CC2(CCN(C(=O)C3CCN(C(=O)Cc4ccc(F)cc4)CC3)CC2)Oc2ccccc2N1 the “activity change, negative = cytotoxicity” value was -10.8%.
For CCOc1ccc(-c2noc(-c3ncn4c3COC(c3ccc(OC)cc3)C4)n2)cc1 (stereo unspecified), the “activity change, negative = cytotoxicity” value was -16.5%.
In the case of Cc1nn(CCC#N)c(C)c1[C@@H]1C=C[C@@H](NS(=O)(=O)c2ccccc2)C1, the Potency is reported as 25.1 µM (active).
With Cc1ccncc1C(=O)N1CCC2(CC1)CC(c1ccccc1)C(=O)N2C (stereo unspecified) the “activity change, negative = cytotoxicity” value was -21.3%.
With NCC(=O)N1Cc2ccccc2CC2(CCCCN2CC2CCOCC2)C1 (stereo unspecified) the “activity change, negative = cytotoxicity” value was -0.121%.
For COc1cccc([S+](=O)([O-])N2CCC3(C2)N=C(c2ccncc2)C(=O)N3)c1 (stereo unspecified), the “activity change, negative = cytotoxicity” value was -25.3%.
With COc1ccc(OCC2(C)COc3ccc(C(=O)Nc4cccnc4)cc3N2)cc1 (stereo unspecified) the Potency was 44.7 µM (active).
With COc1ccc(CNC(=O)CC[C@H]2CNC(=O)[C@@H]3[C@@H](CCN3C3CCOCC3)N2C)cc1 the “activity change, negative = cytotoxicity” value was 1.52%.
With COc1ccc2nc(C[C@@H]3C[C@@H](C(C)C)[C@H](CNC(=O)CC(C)(C)CC(=O)O)C=C3C)[nH]c2c1 the “activity change, negative = cytotoxicity” value was -22.3%.
With CN1C[C@@H]2CC[C@H](C1)N(Cc1cccc(OCCN3CCOCC3)c1)C2 the “activity change, negative = cytotoxicity” value was 3.93%.
For O=C(C[C@@H]1CCNC[C@@H]1Cc1cc(-c2ccc(F)cc2)on1)NCCN1CCOCC1, the “outcome” value was “inactive [at 174 µM]”.
In the case of Cc1nc(N2CCC(NCCNc3ccncc3C)CC2)c2ccsc2n1, the Potency is reported as 44.7 µM (active).
For Cc1cc(=O)n(CC(=O)N2C[C@H](CO)C[C@H](CN(C)C)C2)nc1C, the “activity change, negative = cytotoxicity” value was 1.11%.
With COc1ccc(CC(=O)NC[C@@H]2C=C(C)[C@H](Cc3nc4ccncc4[nH]3)C[C@H]2C(C)C)cc1 the “activity change, negative = cytotoxicity” value was -26.3%.
In the case of COc1ccccc1-c1ccc(C(=O)O)cc1, the “activity change, negative = cytotoxicity” value is reported as -6.43% [at 138 µM].
For CCCN1CCN(c2ccc(C(=O)N(C)Cc3ccc4ccccc4n3)cn2)CC1, the “activity change, negative = cytotoxicity” value was -1.06%.
With CCNC(=O)O[C@@H]1CO[C@H]2[C@@H]1OC[C@@H]2NC(=O)c1cccc(C(=O)OC)c1 the “activity change, negative = cytotoxicity” value was 1.15% [at 174 µM].
For Cc1ccc(OCc2nc(C3CCN(C(=O)c4noc(C)c4CN4CCCCC4)CC3)no2)cc1, the Potency was 31.6 µM (active).
In the case of O=C(N[C@@H]1CN(c2ncccn2)C[C@H]1CO)c1ccco1, the “outcome” value is reported as “inactive”.
In the case of COc1ccc(CC(=O)N2CCC[C@H]2c2nc(-c3ccccc3)no2)cc1, the “activity change, negative = cytotoxicity” value is reported as -21.5%.
For CC(C)c1noc(-c2ccn3c(CNC(=O)c4ccc5ccccc5n4)nnc3c2)n1, the “activity change, negative = cytotoxicity” value was 0.0071%.
For CCn1nc(C)cc1C(=O)N[C@H]1[C@H](O)[C@H](O)C[C@@H]1c1cccnc1, the “activity change, negative = cytotoxicity” value was -4.46% [at 174 µM].
For O=C(NCCc1noc(C2CCCC2)n1)c1cc(F)c(F)cc1Cl, the “activity change, negative = cytotoxicity” value was -30.7%.
For Cc1cccc(C(=O)N2CCC(Oc3ccc(-c4noc(C(C)C)n4)cc3)C2)c1 (stereo unspecified), the “activity change, negative = cytotoxicity” value was -31.8%.
In the case of COc1ccccc1Nc1ccnc(N2CCC(N[S+](=O)([O-])c3cccs3)CC2)n1, the Potency is reported as 31.6 µM (active).
For Cc1cc(N2CCC(NC(=O)c3cccc(N(C)C)c3)C2=O)ccc1F (stereo unspecified), the “outcome” value was “inactive”.
With C=CCC1(C(=O)O)CCCN(Cc2cn[nH]c2C(=O)O)C1 (stereo unspecified) the “activity change, negative = cytotoxicity” value was 0.72%.
In the case of COc1ccc(N2CCC(NS(=O)(=O)C3CC3)C2=O)cc1 (stereo unspecified), the “activity change, negative = cytotoxicity” value is reported as -15.8%.
With C=CCOc1cccc(-c2nnc(CCC(=O)NCc3ccccc3)c(=O)[nH]2)c1 the “activity change, negative = cytotoxicity” value was -25%.
In the case of COCCOc1ccc(-c2noc([C@@H]3CCCN3Cc3cccnc3)n2)cn1, the “activity change, negative = cytotoxicity” value is reported as -21.8% [at 138 µM].
For CC(C)(C)CC(=O)NC1CCN(c2cnn(CC3CC3)c(=O)c2)CC1, the “activity change, negative = cytotoxicity” value was -25%.
For CCNC(=O)N[C@H]1[C@H](O)[C@@H](N(C)CCc2ccccn2)[C@@H]2OC[C@H]1O2, the “activity change, negative = cytotoxicity” value was 3.61% [at 174 µM].
For COc1ccccc1N1CCN(C(=O)CCc2conc2-c2ccccc2F)CC1, the “activity change, negative = cytotoxicity” value was -8.02%.
In the case of CCn1cc(S(=O)(=O)N2CC[C@H](CNC(C)=O)[C@H](N(C)C)C2)cn1, the “activity change, negative = cytotoxicity” value is reported as -3.26%.
For COc1ccc(-c2cccc(C(=O)N3CCN(C(=O)Cc4cccc(Cl)c4)CC3)c2)nn1, the “activity change, negative = cytotoxicity” value was -25.1%.
In the case of CSCCNC(=O)c1cc(-c2ccc(Cl)nc2)nc2c1cnn2C, the “activity change, negative = cytotoxicity” value is reported as -28.8%.
With O=C(c1ccnc(-c2nnc3ccc(N4CCOCC4)nn23)c1)N1CCCCC1 the Potency was 20 µM (active).
With Cc1ccc(-c2cccc(CN3CCCC3C(=O)NCc3ccc(C(F)(F)F)cc3)c2)cc1Cl (stereo unspecified) the Potency was 31.6 µM (active).
For CC(C)(C)CC(=O)Nc1ccc2c(N3CCOCC3)ncnc2c1, the “activity change, negative = cytotoxicity” value was -17.4%.
In the case of CC(C)C(=O)NCC12CCC=C1N(C)C(=O)CC2 (stereo unspecified), the “activity change, negative = cytotoxicity” value is reported as -0.138%.
In the case of CC(C)(C)C(=O)N1CCCC1C(=O)N1CCC(N2Cc3ccccc3C2=O)CC1 (stereo unspecified), the “activity change, negative = cytotoxicity” value is reported as -10.6%.
